ID4 binder: binders of human ID4 protein; P47928; small molecule microarray, Flag-ID4 binding, fluorescence F/B; calls only; actives 1.2% (n = 31,000); AID 624137; call rule not given here;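 also: a binder raises fluorescence above local background on the spot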
Target sequence (P47928 whole entry, looked up): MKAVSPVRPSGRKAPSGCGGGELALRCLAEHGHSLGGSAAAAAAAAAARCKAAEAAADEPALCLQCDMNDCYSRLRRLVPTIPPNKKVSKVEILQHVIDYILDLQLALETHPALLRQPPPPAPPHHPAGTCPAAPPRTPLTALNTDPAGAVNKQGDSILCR
mut p53 react: mutant p53 pathway reactivation | actives 1.5% (n = 28,000) | AID 624151 | SW480 PUMA-promoter luciferase | activation, % at 9.98 µM; in the data active = activation above about 52%
Numbers without * were called inactive; i = inactive; ? = inconclusive; nt = not tested or not shown; + = active, no number. Most compounds without a hit are left out; they make up all but 2.3% or so of the library.

SMILES	ID4 binder	mut p53 react
O=C(COc1nc(-c2cccs2)cc(C(F)(F)F)n1)Nc1ccc(Cl)cc1Cl	i	10.3
Cc1ccc(-c2cnc(-c3ccc(Br)cc3)o2)cc1	i	71.5*
Cc1cc(C(=O)NN2C3CSC2CS3)no1	i	-5.8
CN(C)c1nc(N)nc(CSc2nnnn2C)n1	i	4.1
COc1ccc(-c2nc(Nc3nc(C)cc(C)n3)n[nH]2)cc1OC	+	85.1*
COc1ccccc1N1CCN(C(=O)CN(c2cc(Cl)ccc2OC)S(C)(=O)=O)CC1	i	-18.2
Cc1cc(Cl)cc(Br)c1OCCCSc1ncccn1	i	131.9*
O=C(CC(=O)c1ccc(O)cc1)OC[C@H]1O[C@@H](Oc2ccc(O)cc2)[C@H](OC(=O)c2ccc(O)cc2)[C@@H](O)[C@@H]1O	i	nt
Cc1ccc(Cl)cc1NC(=O)CSc1nnc(-c2cccs2)n1C	i	24.0
COC(=O)CSc1nc(C)cc(C)n1	i	0.7
Cc1ccc(N(CC(=O)Nc2ccc(Br)cc2F)S(C)(=O)=O)cc1C	i	1.9
Cc1cc(C)c(NC(=O)CSc2nnc(-c3ccc(Br)cc3)o2)c(C)c1	i	0.6
Cc1nn(CC(=O)Nc2cc(F)ccc2F)c(C)c1[N+](=O)[O-]	i	-2.7
Cc1coc(C)c1C(=O)CC1(O)C(=O)N(CCc2ccccc2)c2ccc(Cl)cc21 (stereo unspecified)	i	-12.9
N/C(=N\O)c1ccc(N2CCN(c3ncccc3C(F)(F)F)CC2)nc1	i	141.8*
COCCNC(=O)c1ccccc1NC(=O)Nc1ccc(Cl)cc1	i	61.2*
COc1cc2oc(-c3ccccc3)cc(=O)c2c(OC)c1OC	i	15.5
CC1(C)CC[C@]2(C(=O)O[C@@H]3O[C@H](CO)[C@@H](O)[C@H](O)[C@H]3O)CC[C@]3(C)C(=CCC4[C@@]5(C)C[C@@H](O)[C@H](O)[C@](C)(CO)C5CC[C@]43C)C2[C@@H]1O (stereo partly specified)	i	nt
O=C(CSc1nnc(-c2ccncc2)n1-c1ccc(F)cc1)c1ccccc1	i	14.9
Cn1c(SCC(=O)Nc2cc(C(F)(F)F)ccc2Cl)nnc1-c1ccc(Br)cc1	i	-4.7
C[C@H]1CN([C@@H](C)CO)C(=O)c2cccc(NC(=O)Nc3ccc4c(c3)OCO4)c2O[C@@H]1CN(C)C	nt	57.8*
Cc1noc(C)c1NC(=O)N(C)C[C@H]1Oc2ccc(NS(=O)(=O)c3cccs3)cc2C(=O)N([C@@H](C)CO)C[C@@H]1C	i	1.3
Cn1cc(CNC(=O)c2cc(-c3ccc(Br)cc3)nc3ccccc23)cn1	i	36.1
COc1ccc(Oc2c(C(F)(F)F)oc3cc(OCC(=O)Nc4ccccc4F)ccc3c2=O)cc1	i	-38.9
COc1ccc(S(=O)(=O)N(CC(N)=O)c2ccc(F)cc2)cc1	i	-4.4
SMILES	ID4 binder	mut p53 react
Cc1nc2ccccc2n1CC(O)COc1ccc(C(=O)O)cc1 (stereo unspecified)	i	3.9
C[C@H](CO)N1C[C@H](C)[C@@H](CN(C)S(=O)(=O)c2cccs2)OCCCC[C@H](C)Oc2ccc(NS(C)(=O)=O)cc2C1=O	+	7.4
CCOc1ccc(-c2nc(C#N)c(NCCCN(CC)CC)o2)cc1	i	18.0
CCOc1ncnc2ccc(Br)cc12	i	nt
Cc1ccc(NC(=O)COc2ccc(Cl)cc2C)c([N+](=O)[O-])c1	i	63.8*
CNC[C@@H]1OCCCC[C@@H](C)Oc2ccc(NS(=O)(=O)c3cn(C)cn3)cc2C(=O)N([C@@H](C)CO)C[C@@H]1C	i	-7.7
NC(=S)c1cc(-c2ccccc2)c(C(F)(F)F)s1	i	-22.1
COC(=O)c1ccccc1NC(=O)NCc1ccc(C(=O)O)cc1	+	-3.6
CCCc1ccc(-c2cc(C(=O)NCc3cnn(C)c3)c3ccccc3n2)cc1	i	105.6*
CCOc1ccc(NC(=O)CSc2nc3ccccc3o2)cc1	i	44.0
COC(=O)c1ccccc1NC(=O)c1ccc(COc2ccccc2)o1	i	102.6*
CC(=O)Nc1ccc(C(=O)CSc2nc(-c3ccccc3)cs2)cc1	i	87.6*
C=C1CCC(C)C(C)(CCC2=CC(=O)OC2O)C/C=C\C=C/1C(=O)O (stereo unspecified)	nt	8.5
COc1ccc(S(=O)(=O)N(C)CC(N)=O)cc1	i	-8.7
CCc1ccc(NC(=O)CSc2nc(C)cc(C)n2)cc1	i	-7.3
Cc1noc(C)c1S(=O)(=O)N(C)C[C@H]1Oc2ccc(NC(=O)CCCN(C)C)cc2C(=O)N([C@H](C)CO)C[C@@H]1C	+	5.3
O=C(c1ccccc1)c1ccc2nc(-c3cccc(NC(=O)C4CCCO4)c3)[nH]c2c1 (stereo unspecified)	i	15.8
COc1ccc(S(=O)(=O)N(C)CC(=O)Nc2ccc3c(c2)OCCO3)cc1C	i	0.0
O=C(NCc1ccccn1)c1cc(-c2ccccc2)on1	i	92.6*
Cc1nc(SCC(=O)Nc2cc(C(F)(F)F)ccc2Cl)nc2c1CCCC2	i	-5.1
Cc1ccc(-c2ccc(CCC(=O)O)n2-c2ccc(N(C)C)cc2)cc1	i	8.8
Cc1cc(C)nc(Nc2n[nH]c(COc3ccccc3)n2)n1	i	?
O=C1O[C@@H](c2ccccc2)[C@@H](c2ccccc2)N2[C@@H](c3ccccc3OCCO)[C@]3(C(=O)Nc4ccc(C#CCCO)cc43)[C@@H](C(=O)Nc3nc4ccccc4s3)[C@H]12	i	nt
CSc1nc(C)cc(OCC(=O)N2CCCCC2)n1	i	-11.7
Cc1ccc(C)c(-n2nnnc2SCC(=O)Nc2ccccc2[N+](=O)[O-])c1	i	-7.2
SMILES	ID4 binder	mut p53 react
Cc1noc(C)c1NC(=O)N(C)C[C@@H]1Oc2ccc(NS(=O)(=O)c3cccs3)cc2C(=O)N([C@H](C)CO)C[C@@H]1C	i	4.7
CC(=O)Nc1c(O)nc(SCC(=O)N(c2ccccc2)c2ccccc2)[nH]c1=O	i	0.9
O=C(O)CCCc1c[nH]c2ccccc12	+	-10.4
COC(=O)c1ccc([C@@H]2C=C(C(=O)O)O[C@H](OCCCCO)C2)cc1	i	nt
CC(C)NS(=O)(=O)c1ccc(OCC(=O)N2CCOCC2)cc1	i	-5.8
COC(=O)c1c(NC(=S)NCc2ccccn2)sc2c1CCC2	i	68.2*
Cc1c(NC(=S)NCc2ccccn2)c(=O)n(-c2ccccc2)n1C	i	0.5
O=C(NCc1ccccn1)C(=O)Nc1ccc(Cl)c(Cl)c1	i	57.9*
Cc1noc(C)c1NC(=O)N(C)C[C@@H]1OCCCC[C@@H](C)Oc2ccc(NS(=O)(=O)c3cccs3)cc2C(=O)N([C@H](C)CO)C[C@H]1C	+	3.0
O=C(CSc1nnc(-c2ccncc2)o1)Nc1ccccc1	i	31.0
CSc1ncc(Cl)c(C(=O)Nc2nnc(SC/C=C/c3ccccc3)s2)n1	i	-0.9
Cc1ccc(OCC(=O)Nc2cccc(C(=O)O)c2C)cc1	i	66.3*
